Assay results as given in PubChem BioAssay AID1259415 (National Center for Advancing Translational Sciences (NCATS), 2018).
Hit rate of the full screen: of about 410,000 compounds, about 18,000 (4.4%) were called active. About 7% were inconclusive and are not listed. Rule as the data show it: active = activity change below about -60%; inconclusive = no clear call, values can overlap the other calls; inactive = above about -39%. Many of the other results were omitted from the sample, so actives are more common in it than they were.

assay: qHTS Assay for inhibitors of the human cytomegalovirus (HCMV); settings: HFF cells, HCMV-luciferase reporter, 72 h; at 57.5 µM; active compounds read low
In short: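 Steps: HFFs plated, 16 h 37C; compounds added; HCMV-luciferase added to MOI 1 PFU/cell; 72 h 37C; OneGlo reagent, 5 min room temperature; luminescence read, normalized to controls.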
% is scaled to controls: 0 for no effect and ±100 for the full control effect.

Row | Structure (SMILES) | activity change, negative = inhibition
1 | Cc1ccc(S(=O)(=O)N(CC(=O)NCc2ccco2)c2ccccc2C)cc1 | -14.7% (inactive)
2 | O=C1CSC2(C(=O)N(Cc3ccccc3)c3ccccc32)N1c1cccc(F)c1 (configuration not stated) | -27.5% (inactive)
3 | COc1cc(OC)c(C(=O)NNC(=O)c2ccccc2-n2cccc2)cc1OC | -25.6% (inactive)
4 | Cn1c(N)c(C(=O)COC(=O)c2cnc(Cl)c(Cl)c2)c(=O)n(C)c1=O | -99.9% (active)
5 | CCc1cccc(CC)c1NC(=O)Cn1c(=O)c(-c2cc(C)ccc2NC(C)=O)nc2ccccc21 | -4.17% (inactive)
6 | CCOc1ccc(NC(=O)c2c(NC(=O)Cc3ccccc3)sc3c2CCC(C)C3)cc1 (configuration not stated) | -34.6% (inactive)
7 | CC(=O)Nc1cc(-c2ccc(N3CCN(C)CC3)cc2)cn2c(-c3ccc(F)cc3)cnc12 | -75.2% (active)
8 | CCSc1ncc(Cl)c(C(=O)Nc2c(C(=O)c3ccccc3)oc3ccccc23)n1 | 12.8% (inactive)
9 | Cc1cccc(N(C)C(=O)CS(=O)(=O)c2cccc3nsnc23)c1 | -14.6% (inactive)
10 | Cc1ccc2cccc(NC(=O)c3ccc(OC(C)C)cc3)c2n1 | 9.69% (inactive)
11 | Cc1cc([N+](=O)[O-])ccc1NC1CCCC1 | -71.6% (active)
12 | CCOC(=O)CSc1ccccn1 | -102% (active)
13 | O=C(NNC(=O)c1cccc(S(=O)(=O)Nc2ccc(Cl)cc2)c1)c1ccc(=O)[nH]c1 | 24% (inactive)
14 | COC(=O)c1ccc(S(=O)(=O)N2CCC(c3nc4ccccc4o3)CC2)cc1 | -36.4% (inactive)
15 | COc1ccc(S(=O)(=O)Nc2cc3c(C(=O)OC(C)C)c(C)oc3c3ccccc23)cc1 | 4.89% (inactive)
16 | Cc1nn(C)cc1/C=C1\CCC/C(=C\c2cn(C)nc2C)C1=O | -22.6% (inactive)
17 | Cc1cccc(NC(=O)NC2(C)CCS(=O)(=O)C2)c1 (configuration not stated) | 14.3% (inactive)
18 | COc1ccc(-c2csc(-c3c(N)c(C(=O)c4ccc(OC)c(OC)c4)n4ccccc34)n2)cc1 | 9.65% (inactive)
19 | CCCN(CCC)CCCNC(=O)Cn1cc2c(n1)-c1c(oc(C(=O)N3CCCC3)c1C)CC2 | -39.7% (inactive)
20 | O=C(Nc1ccccc1C(=O)N1CCOCC1)c1ccc(CSc2ccccc2)cc1 | -24.2% (inactive)
21 | C/C(=N/NC(=O)CC(=O)N/N=C(\C)c1ccc([N+](=O)[O-])cc1)c1ccc([N+](=O)[O-])cc1 | -9.56% (inactive)
22 | CCN(C(=O)CSc1nc(N)cc(=O)[nH]1)C1CCS(=O)(=O)C1 (configuration not stated) | -1.32% (inactive)

Row | Structure (SMILES) | activity change, negative = inhibition
23 | COc1ccc(NC(=O)C(CC(C)C)NS(=O)(=O)c2ccc3c(c2)CCN3C(C)=O)cc1OC (configuration not stated) | -16% (inactive)
24 | COc1ccccc1NC(=O)C1=C(C)Nc2ncnn2C1c1sccc1C (configuration not stated) | 18% (inactive)
25 | Cc1cc(NC(=O)COn2nnc3ccccc32)no1 | 29.8% (inactive)
26 | CCOc1ccc(NC(=O)CSc2nc3ccccc3c(=O)n2Cc2cccs2)cc1 | -62.8% (active)
27 | CCOC(=O)C1(S(=O)(=O)c2ccc(Cl)cc2)CCN(Cc2ccccc2)CC1 | -98.6% (active)
28 | Cc1nc2c(C(=O)NCc3ccc4c(c3)OCO4)c[nH]n2c(=O)c1Cc1ccccc1F | -7.59% (inactive)
29 | COc1cc(/C=C/c2ccc(/C=C/c3cc(OC)c(OC)c(OC)c3)cc2)cc(OC)c1OC | -35.4% (inactive)
30 | CCc1ccccc1NC(=O)c1cnn(-c2ccc(F)cc2)c1C1CCNCC1 | 2.44% (inactive)
31 | Cc1ccc(Cn2c(C)c3cnn(CC(=O)NCc4ccccc4)c(=O)c3c2C)cc1 | -4.95% (inactive)
32 | CCOC(=O)c1nnn(-c2nonc2-n2cccc2)c1CN1CCOCC1 | -19.5% (inactive)
33 | CC1=C(c2ccc(C)cc2)S(=O)(=O)NC1=NCCCN1CCN(c2cc(C)ccc2C)CC1 | -96.1% (active)
34 | CN(C)CCCNC(=S)N1CCN(c2nc(-c3ccccc3)cs2)CC1 | -3.01% (inactive)
35 | COc1ccc(-c2nc3c4ccccc4n(CC(=O)Nc4ccc(C(C)=O)cc4)c(=O)n3n2)cc1 | 29.2% (inactive)
36 | O=C(NC1C2CC3CC(C2)CC1C3)c1ccc(N2CCNCC2)c([N+](=O)[O-])c1 (configuration not stated) | 6.12% (inactive)
37 | CC12CCC(=O)N1C(C(=O)NCCN1C(=O)S/C(=C\c3ccccc3F)C1=O)CS2 (configuration not stated) | -21.8% (inactive)
38 | CCc1nc(C)cn1S(=O)(=O)c1cc([N+](=O)[O-])ccc1Cl | -98.5% (active)
39 | Fc1ccc(CN2CCc3nc(Nc4ccccc4)ncc3C2)cc1F | -18.4% (inactive)
40 | CCCCN(CC)CCCNC(=O)Cn1ncc2c([nH]c3ccc(C)cc32)c1=O | -8.89% (inactive)
41 | CCOC(=O)c1ccc(NC(=O)CSc2nc3c([nH]c4ccccc43)c(=O)n2C)cc1 | -81.7% (active)
42 | COc1ccc(N2CCN(C(=O)c3cccs3)CC2)cc1 | 57.6% (inactive)
43 | CCOc1ccc(OCC)c(NC(=O)c2cc(C)nc3c2c(C)nn3-c2cccc(Cl)c2C)c1 | 5.03% (inactive)
44 | O=C(Cn1c(=O)nc(-c2ccccc2)c2cc(Cl)ccc21)NCc1ccc(Cl)cc1 | 4.55% (inactive)

Row | Structure (SMILES) | activity change, negative = inhibition
45 | CCOc1ccc(NC(=O)CN(C)C(=O)c2c(C)noc2C)cc1OCC | -5.36% (inactive)
46 | CN1CCN(Cc2c(O)ccc3c2oc(=O)c2ccccc23)CC1 | -78.7% (active)
47 | COc1ccc(-c2nc(CS(=O)(=O)CC(=O)NCc3cccc(Br)c3)c(C)o2)cc1 | 5.73% (inactive)
48 | C=CCNC(=O)COc1coc(CN2CCN(Cc3ccccc3)CC2)cc1=O | -9% (inactive)
49 | c1ccc(Cn2nnc3c(NCC4CC4)ncnc32)cc1 | 30.2% (inactive)
50 | COc1ccc2[nH]c3c(C)c4cc[n+](C)cc4c(C)c3c2c1 | -97.6% (active)
51 | O=C(O)c1cc(S(=O)(=O)N(Cc2ccccc2)c2ccccc2)ccc1Cl | -27.4% (inactive)
52 | CCS(=O)(=O)c1ncc(N(Cc2ccc(F)cc2)Cc2ccco2)c(C(=O)Nc2cc(C)ccc2C)n1 | -29.7% (inactive)
53 | O=C(COc1ccc(Cl)cc1)Nc1ccccc1OCc1cc(=O)n2ccccc2n1 | 47.7% (inactive)
54 | O=C(CSc1ccc(/C=N/NC(=O)c2cccc(F)c2)o1)Nc1ccccc1 | -21.6% (inactive)
55 | COc1ccc2c(c1)c(=O)c(S(=O)(=O)c1ccc(F)cc1)cn2CC(=O)Nc1ccc(C)cc1C | -7.71% (inactive)
56 | Cc1ccc(-c2cn3cc([N+](=O)[O-])ccc3n2)cc1 | -89.1% (active)
57 | CCn1c(CSCc2c(Cl)cccc2Cl)n[nH]c1=S | -67.6% (active)
58 | C/C(=C/c1ccccc1)C(=O)N1CCN(c2ccccc2)CC1 | -16.3% (inactive)
59 | CC(=O)Nc1cc(-c2ccc(N3CCN(C)CC3)cc2)cn2c(-c3cccc(C(=O)N(C)C)c3)cnc12 | 8.54% (inactive)
60 | Cn1c(SCC(=O)N2CCCc3ccccc32)ncc(C(=O)Nc2ccc(F)cc2)c1=O | -28.8% (inactive)
61 | O=C(N/N=C/C=C/c1ccccc1)C1CC1(c1ccccc1)c1ccccc1 (configuration not stated) | -22.7% (inactive)
62 | COc1ccccc1C1C2=C(COC2=O)Nc2cc3c(cc21)OCO3 (configuration not stated) | -87.9% (active)
63 | O=C(Nc1ccc2oc(-c3ccc(O)c(Br)c3)nc2c1)c1cc2ccccc2o1 | 17.1% (inactive)
64 | CC(=O)c1ccc(NC(=O)COc2ccccc2-c2nc(-c3ccccc3)no2)cc1 | 13.9% (inactive)
65 | CC1CCN(S(=O)(=O)c2ccc3c(c2)N(CC(=O)NCCc2ccccc2)C(=O)CO3)CC1 | -11.1% (inactive)
66 | C/C(=N/NC(=O)c1ccn(C)n1)c1ccncc1 | 22.2% (inactive)

Row | Structure (SMILES) | activity change, negative = inhibition
67 | Cc1ccc(NC(=O)c2cc3cc(C)ccc3n2C)cc1 | 22.1% (inactive)
68 | COc1cc2c(cc1NC(=O)CN1CCN(S(=O)(=O)c3ccc(F)cc3)CC1)oc1ccccc12 | 63.3% (inactive)
69 | Cc1cccc(OCC(=O)Nc2ccc(C(=O)O)cc2NC(=O)COc2cccc(C)c2)c1 | -3.05% (inactive)
70 | COC(=O)c1cc(NC(=O)CCc2c(C)nc3c4c(C)cc(C)nc4nn3c2C)cc(C(=O)OC)c1 | 8.7% (inactive)
71 | Cc1ccc2nc(CN3CCN(S(=O)(=O)c4ccc(C)c(C)c4)CC3)oc2c1 | 1.05% (inactive)
72 | CCCC[C@@H]1CN=C(N)N1CCc1cc(C(F)(F)F)cc(C(F)(F)F)c1 | -75% (active)
73 | Cc1cccc(C(=O)OCC(=O)NC(C)C2CC3CCC2C3)c1O (configuration not stated) | 50.9% (inactive)
74 | CCNC(=O)COC(=O)CCNC(=O)c1cccc(C)c1 | -28.9% (inactive)
75 | Cc1ccc(S(=O)(=O)N(C)CC(=O)N2CCc3ccccc32)cc1 | -22.7% (inactive)
76 | CC(C)CNc1cccc2c1S(=O)(=O)N[C@H](C)CO2 | -8.73% (inactive)
77 | O=C(O)c1ccc(CSc2nc3cccnc3n2Cc2cccc(F)c2)cc1 | 40.5% (inactive)
78 | COc1ccccc1N(C)S(=O)(=O)c1ccc(C(=O)NC2CCCCCC2)cc1 | -30.1% (inactive)
79 | COc1ccc(NC(=O)C2Cc3c(-c4ccc(Cl)cc4)ccnc3O2)cc1 (configuration not stated) | -3.46% (inactive)
80 | CCOc1ccc(N2C(=O)CSC2=NC#N)cc1 | -101% (active)
81 | Cc1ccc(-n2ncc3c(N4CCC(C(N)=O)CC4)ncnc32)cc1 | 80.5% (inactive)
82 | Cc1cccc(NC(=O)Cn2cc(S(=O)(=O)Cc3ccccc3Cl)c3ccccc32)c1 | 0% (inactive)
83 | COc1ccccc1C(=O)NCCn1cc(SCc2ccccc2Cl)c2ccccc21 | 20.2% (inactive)
84 | COCCNC(=O)c1cccc(-c2nc3c(NC4CCCCC4)nccc3[nH]2)c1 | -4.46% (inactive)
85 | CCOc1cc(NC(=O)c2ccccc2C(=O)O)c(OCC)cc1NC(=O)c1ccccc1F | -3.32% (inactive)
86 | CCOc1ccccc1CN1CCN(C2CCC2)CC1CCO (configuration not stated) | -93.5% (active)
87 | CCOC(=O)c1c(NC(=O)CSc2nnc(CNc3ccc(C)cc3C)o2)sc(C)c1C | 3.08% (inactive)
